# Experimental data: the supplement of paper PMC6555819
# Tests used:
# Experiment in all cases: PBM binding z-score (relative to random genomic background probes); higher = stronger binding; sequences stand for … in GC…GCGATTGACAGCGTAGAATGAAGG
# [1] = tested on: RARb homodimer (NR concentration 270 nM)
# Outline: (§1)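 Antibodies against each partner of ligand-free nuclear receptor dimers (one per run) detected binding on custom Agilent 4×180K protein-binding microarrays after 1 h incubation. The double-stranded probes had 34-nt variable regions carrying direct-repeat seeds, single-nucleotide variants, half-site ablations and random human genomic background sequences. Binding z-scores, from regression-normalized fluorescence, use the random background probes as reference.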
# [2] = tested on: RARg:RXRa (NR concentration 270 nM, RXRa partner concentration 90 nM)
# Outline: as §1
# [3] = tested on: RARg homodimer (NR concentration 270 nM)
# Outline: as §1
# [4] = tested on: RXRa DBDmut IVT, anti-RXR (DBD mutation: RXRa K156A/R161A, NR concentration 90 nM)
# Outline: as §1
# [5] = tested on: RXRa homodimer (NR concentration 180 nM)
# Outline: as §1
# [6] = tested on: THRa:RXRa (NR concentration 90 nM, RXRa partner concentration 90 nM)
# Outline: as §1
# [7] = tested on: THRa homodimer (NR concentration 90 nM)
# Outline: as §1
# [8] = tested on: VDR:RXRa (NR concentration 270 nM, RXRa partner concentration 90 nM)
# Outline: as §1
# [9] = tested on: VDR homodimer (NR concentration 270 nM)
# Outline: as §1
Sequence,PBM binding z-score [1],PBM binding z-score [2],PBM binding z-score [3],PBM binding z-score [4],PBM binding z-score [5],PBM binding z-score [6],PBM binding z-score [7],PBM binding z-score [8],PBM binding z-score [9]
TCTAGCAGGCGAGAGGGTCACTCAAGAGGTACGG,2.17,2.04,1.83,-0.024,2.15,1.52,-0.333,1.49,0.103
TGTTGTAGATCAATAGAGGTTAAGAAAGTGCGCT,1.3,1.06,0.973,-0.255,1.25,2.39,-0.0243,1.92,0.759
CTCGAAAGGTCGGTTGAGGAGAGTATACGGATAA,1.66,2.45,2.43,0.577,1.74,4.2,-0.262,0.954,0.602
AGAATGAAGTTATACGTAGATCAGGGAAGAAAGT,-0.451,0.0716,0.29,-0.796,-0.0486,-0.563,-0.66,-0.299,-0.183
CGAACTAGGTCAAGGACAGCGAATCTCCGCACGC,3.31,3.9,4.6,1.5,2.63,3.17,2.2,1.31,0.441
CCTACTGGGCCATTCAGAGGTCATTGCTCATATG,3.78,4.44,3.16,0.998,3.47,3.03,1.28,3.84,3.65
TCGAGTAGTTTACCAATGGGGCATTCAGCTTTCT,0.239,-0.401,-0.51,0.878,-0.356,-0.217,-0.644,-0.0762,-0.305
CGTCCAAGGTCATAGGAGGTAAGTGAAGACAGAT,3.21,5.58,5.93,3.37,5.29,4.6,2.43,4.61,2.6
AGAACGAGGGCAATGAGTTGATAGCGCGGGTGGC,0.949,0.964,1.44,2.34,0.602,0.756,-0.205,5.04,3.3
ACTTGCAGGCCAAGGGTCACTCAAGATTAGTCCG,4.01,4.38,3.9,0.954,4.47,2.89,0.244,3.05,1.36
GCGACTGGGGCAAAGCAGCTTACCATAAGGTTGG,-0.0781,-0.172,0.112,-0.131,-0.267,-0.139,-0.756,-0.87,-0.658
TAGCCTAGGTCATTAAGGGGCCAGTATAGAAAGC,3.1,5.12,3.99,1.36,2.52,2.9,0.623,2.52,0.937
TCTTGTAGATCAAACGTTAAGAAAGCCGAAGCCT,-0.779,-0.146,-0.238,0.749,0.138,-0.412,-0.567,0.359,-0.573
CCTACTAGTTGACCATAAGGGCAACCGAAGCTCG,1.92,0.922,0.714,0.0414,0.509,1.75,1.28,0.471,0.643
GCTATTAGTTGAAAGGGCCACCGAATGATTCTCG,1.19,0.331,0.583,0.436,0.34,0.0196,-0.402,-0.0971,0.169
CCTGCTAGGTCATTGTCAGCTAATCTACAGTATG,2.45,3.06,3.95,2.93,1.9,2.61,0.862,1.66,1.14
CCTTACGGGTCAAGGTTAAAGCACGGGTGGTACG,3.57,5.08,4.78,0.827,5.39,3.06,1.01,3.5,1.43
CCTGCTTGGTCATGGTCAGCTAATCTACAGTATG,0.424,0.464,0.774,0.252,0.162,-0.0915,-0.506,-0.22,-0.205
TGAATGAGGTTATAAGATCAGGGAGCGTTGCAAA,-0.251,1.37,0.756,0.685,1.8,1.61,-0.245,0.606,0.229
TCTTGTAGATCAATGGAGGTTAAGAAAGTGCGCT,0.785,0.419,0.147,0.79,0.919,2.03,-0.299,1.38,0.227
ACTATTAGTTGAGACGAGGGCAAGCGATAGGTTG,1.06,0.352,0.635,0.63,0.484,2.28,0.357,0.29,0.593
GCATATAGGTAATACAATGTGAAAGTCCGATTGT,-0.3,0.415,0.478,0.58,0.305,0.425,-0.105,-0.0597,0.523
CCTGCTGGGCCATCAGGTCATTGATATCAACGTT,2.51,2.06,2.01,0.287,1.01,3.19,2.31,1.59,1.01
CTTGCTAGGTCATGGTCAGCTAATCTACAGTATG,3.07,3.94,4.57,1.95,2.77,2.96,1.27,1.59,0.195
ACTTACGGGTCATCGAGGTTATAGCACGCGTATA,3.64,5.43,4.96,2.98,6.18,4.03,1.28,7.51,4.26
TCGAGTAGGTTACCAATGGGTCATTCAGCTTTCT,2.41,3.58,1.68,0.573,2.18,1.62,-0.434,1.85,0.102
